In all, about 1,400 compounds went through this assay and about 380 (27%) were called active.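 How the source made its calls: active means mean inhibition above 50% across duplicate retests at 10 µM; inactive means the rest.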 The list shows a part of the results.

This assay is described as follows: inhibition of NALP1/ASC/caspase-1 reporter signal in yeast, confirmation, NALP1 inhibitor project, S. cerevisiae, luminescence, single concentration (AID 488841).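 Further: plate controls were DMSO in galactose medium for no effect and cells in plain SD medium for full effect.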 The conditions noted are these: S. cerevisiae NALP1/ASC/Caspase-1 reporter, beta-gal luminescence; at 10 µM; hits give high values.
Turning to `OC(CN1CCN(Cc2ccccc2)CC1)Cn1c2ccccc2c2ccccc21` (stereo not given), the inhibition was 63.1% (active).

Consider `O=C(Nc1ccccc1)Nc1ccc(Br)cc1F`, for which the inhibition is 50.3% (active). Take `O=C(c1cccc(F)c1)N1CCN(c2cc(N3CCCCC3)c(F)cc2[N+](=O)[O-])CC1`: the inhibition was 46.2% (inactive). On to `Cc1cc(C)cc(NS(=O)(=O)c2ccc(NC(=S)Nc3ccccc3)cc2)c1`, for which the inhibition is 26.1% (inactive). Regarding `COc1ccc(OC)c(/C=c2\sc3nc(-c4cccs4)nn3c2=O)c1`, the inhibition is 28.1% (inactive). Consider `C=CCc1cccc(/C=N/c2nc3ccccc3n2CC)c1O`, for which the inhibition is 15.8% (inactive).

For the compound `COc1ccc2oc(=Nc3ccccc3)c(-c3nc4ccccc4[nH]3)cc2c1`, the inhibition was 38% (inactive).

For the compound `CC(C)c1ccc(N2C(=O)CC(Sc3ncn[nH]3)C2=O)cc1` (stereo not given), the inhibition is 48.5% (inactive). With `COc1ccccc1/C=N\N=C(\N)c1ccccn1`, the inhibition is 43.3% (inactive). As to `CC1(C)Cc2c(c(N3CCOCC3)nc3sc4c(NCCN5CCOCC5)nnnc4c23)CS1`, the inhibition is 27.2% (inactive). `O=C(CN1CCc2ccccc2C1)NCc1ccco1`: the inhibition was 18.9% (inactive). With `c1csc(C2Nc3ccccc3-c3nc4ccccc4n32)c1` (stereo not given), the inhibition was 31.5% (inactive). With `CCC(C(=O)NCc1ccco1)N(C(=O)CNS(=O)(=O)c1ccccc1)c1ccc(OC)cc1` (stereo not given), the inhibition is 23.4% (inactive).

In the case of `CCOC(=O)NC1(NCc2ccccc2)Oc2ccccc2O1`, the inhibition was 32.2% (inactive). For `COc1ccc(C(=O)NC(=S)Nc2ccccc2N2CCCCC2)cc1[N+](=O)[O-]`, the inhibition was 51.9% (active). Take `Nc1ccc(C(=O)Nc2nc3ccccc3s2)cc1`: the inhibition was 69.7% (active). Regarding `CSCCNC(C)=O`, the inhibition is 15% (inactive). Consider `COc1ccc(-c2nc(CCNC(=O)c3cccs3)cs2)cc1`, for which the inhibition is 41.9% (inactive).

With `CC(C)COC(=O)Nc1nnc(SCc2ccccc2F)s1`, the inhibition was 49.2% (inactive).

For the compound `COc1ccccc1C/C(N)=N/OC(=O)c1cccc([N+](=O)[O-])c1C`, the inhibition was 37.2% (inactive).

Take `O=C(NC1CCCC1)c1ccc(CN2CCOCC2)cc1`: the inhibition is 33.8% (inactive). On to `CC(/C=N/NC(=O)CSc1ccccn1)=C\c1ccc(C(C)C)cc1`, for which the inhibition was 26.2% (inactive). For `COc1ccc(NCc2ccc([N+](=O)[O-])s2)cc1` the value was 14.8% (inactive); for `CCOc1cccc(N2C(=O)CC(N3CCN(c4ccc(S(=O)(=O)CC)cc4)CC3)C2=O)c1` (stereo not given), 30.9% (inactive); for `COc1ccc(C2=C/C(=C/c3cccnc3)C(=O)O2)cc1OC`, 40.3% (inactive). `O=C(CC(O)(C(F)(F)F)C(F)(F)F)Nc1ccc(Cl)c(Cl)c1`: the inhibition was 98.8% (active). In the case of `CSc1ccc(/C=C/C(=O)c2ccc(O)cc2)cc1`, the inhibition was 61.5% (active). For `COc1cc(Cc2cnc(N)nc2N)cc(OC)c1OC`, the inhibition is 24.9% (inactive). Consider `Cc1cc(=O)n2ccccc2c1C#N`, for which the inhibition is 9.65% (inactive). As for `Cc1ccc(OCCCCN(C)Cc2ccccc2)c(Br)c1`, the figure is 61.5% (active); as for `OC(COCc1ccc2c(c1)OCO2)CN1CCN(Cc2ccccc2)CC1` (stereo not given), 32% (inactive).

Regarding `COC(=O)c1ccc(C(=O)OC)c(NC(=O)COC(=O)C2CCCCC2)c1`, the inhibition was 7% (inactive).

On to `CC1CCCN(CCOCCSc2ccccc2)C1` (stereo not given), for which the inhibition was 39.5% (inactive).

Consider `CC1CN(S(=O)(=O)c2ccc(C(=O)Nc3nc(-c4cc5ccccc5o4)cs3)cc2)CC(C)O1` (stereo not given), for which the inhibition is 30.1% (inactive). Consider `CCOCC(O)CNC(=O)c1ccc(OC2CCN(C(=O)c3cccnc3)CC2)cc1` (stereo not given), for which the inhibition is 29.6% (inactive). With `CC(C)C(NS(=O)(=O)c1ccc2c(c1)oc(=O)n2C)C(=O)N1CCN(C2CCCCC2)CC1` (stereo not given), the inhibition was 25.9% (inactive).

For `CCOc1ccc(NC(=O)/C=C/c2ccccc2)c([N+](=O)[O-])c1`, the inhibition was 31.1% (inactive). Consider `COc1cccc(CN(C)CC(=O)Nc2cccc(S(N)(=O)=O)c2)c1OC`, for which the inhibition is 33.9% (inactive). `Cc1cccc(NC(=O)c2ccc(C3SCC(=O)N3CCc3ccccc3)cc2)c1C` (stereo not given): the inhibition is 48.8% (inactive). Consider `COc1ccc(Nc2ncccc2C(=O)NCc2ccccc2)cc1`, for which the inhibition was 46.5% (inactive). For the compound `COc1ccc(NC(=O)C2CCN(C(=O)c3ccc(OC)cc3)CC2)cc1`, the inhibition is 18.7% (inactive). Take `O=C(NN1C(=O)c2cc(Br)ccc2NC1c1cc(Br)cc(Br)c1O)c1ccncc1` (stereo not given): the inhibition is 64.8% (active). `O=[N+]([O-])c1ccc(/C=N/NS(=O)(=O)c2ccc(Cl)cc2)o1`: the inhibition was 36.3% (inactive). Turning to `Cc1cc(C)n(C(C[N+](=O)[O-])c2ccc(Cl)cc2)n1` (stereo not given), the inhibition is 92% (active). As to `CCOC(=O)/C(=N\Nc1ccc(Cl)cc1)c1csc(Nc2ccccc2)n1`, the inhibition is 27.4% (inactive).

For `CCOc1ccccc1C(=O)Nc1cnn(Cc2ccc(F)cc2)c1`, the inhibition is 57.7% (active).

As to `COc1ccc(-c2[nH]ncc2CN2CCC(OCc3ccccn3)CC2)c(F)c1`, the inhibition was 23.8% (inactive). For the compound `CC(C)c1ccc(NCCC(=O)c2cccs2)cc1`, the inhibition is 44.8% (inactive). For the compound `CCCOc1ccccc1NC(=O)/C=C/C(N)=O`, the inhibition is 71.2% (active). `O=C(O)CC1NC(=S)N(c2ccccc2)C1=O` (stereo not given): the inhibition was 29.9% (inactive).

On to `Clc1ccc(Nc2ccc(NCc3ccccc3)nn2)cc1`, for which the inhibition was 75.7% (active).

On to `Nc1ccc(C(=O)c2cccs2)cc1`, for which the inhibition is 44% (inactive). For the compound `O=[N+]([O-])/C(C(=C(Cl)Cl)N1CCN(Cc2ccccc2)CC1)=C1\NCCN1Cc1ccc(Cl)nc1`, the inhibition is 35.4% (inactive). As to `O=S(=O)(Nc1cccnc1)c1cccs1`, the inhibition was 26.2% (inactive).

For the compound `O=C(c1cc(-c2ccc(O)cc2)on1)N1CCc2ccccc2C1`, the inhibition is 56.5% (active).

For `CC(NC(=O)Nn1cnnc1)(C(F)(F)F)C(F)(F)F`, the inhibition is 9.3% (inactive). As for `O=C1C=CC(=O)N1c1ccc(N2CCCCC2)cc1`, the figure is 70.8% (active); as for `CC1CCCC(C)N1C(=O)CN1CCN(c2nc(-c3ccc(F)cc3)cs2)CC1` (stereo not given), 19.6% (inactive); as for `CCSc1ncc(/C=N/Nc2ccccc2)n1C`, 68.9% (active). As for `CCOC(=O)c1cc(-c2ccccc2)n(CCC(=O)N2CCN(c3ccccn3)CC2)c1C`, the inhibition was 39.2% (inactive).

Turning to `CSCc1ccc(C(=O)Nc2cc(C)cc(C)c2)cc1`, the inhibition is 76% (active). As for `CN1CCN(C2=C(Cl)C(=O)C(c3cnc(N4CCCCC4)s3)=C(Cl)C2=O)CC1`, the figure is 29.9% (inactive). Take `Cc1ccc(C(=O)CCC(=O)O)cc1`: the inhibition is 37% (inactive). As for `O=C(Nc1ccc(-c2cn3ccccc3n2)cc1)c1ccco1`, the inhibition was 76.8% (active). For the compound `CCOc1cc(-c2c(C)c(C)nc(N)c2C#N)ccc1O`, the inhibition was 30.4% (inactive). For the compound `N#CCc1c(C#N)c(N)nc(N2CCN(Cc3ccc4c(c3)OCO4)CC2)c1C#N`, the inhibition was 27.2% (inactive).

In the case of `Cc1ccsc1/C=N/n1c(-c2ccccn2)n[nH]c1=S`, the inhibition was 37.9% (inactive). In the case of `C#C[C@]1(O)CC[C@H]2[C@@H]3CCc4cc(O)ccc4[C@H]3CC[C@@]21C`, the inhibition is 65.4% (active).

In the case of `c1ccc(-c2ccc(-c3cn4c(n3)CCC4)cc2)cc1`, the inhibition is 85.2% (active). `COc1ccc(-c2csc(N3C(=O)C4C5c6ccccc6C(c6ccccc65)[C@@H]4C3=O)n2)cc1` (stereo not given in full): the inhibition is 45.8% (inactive).

Turning to `O=C(Nc1ccc2c(c1)CCC2)c1ccccc1`, the inhibition is 73.4% (active).

Turning to `Cc1ccc(Nc2cc(C)nc(NCc3ccccc3)n2)cc1`, the inhibition was 58.3% (active). In the case of `O=C(O)CCCCc1nc2ccccc2s1`, the inhibition was 14.6% (inactive). For `Cc1cc(Br)ccc1OCCn1ccnc1` the value was 43% (inactive); for `C=CCSc1nsc(NC(=O)Nc2ccc(F)cc2)n1`, 97.7% (active); for `COc1cc(/C=C/C(=O)Nc2ccc(C)cc2)cc(OC)c1OC`, 33.6% (inactive). Consider `O=C(Nc1ccc2nc3n(c(=O)c2c1)CCCC3)c1cc([N+](=O)[O-])ccc1F`, for which the inhibition was 64.8% (active). As for `Cn1cccc1/C=N/N1CCN(Cc2ccc(Cl)cc2)CC1`, the figure is 31.7% (inactive). Take `CN(C)/C=N/n1cnc2ccccc2c1=O`: the inhibition was 23.6% (inactive). As to `CC1=CCC2C(=O)N(Cc3ccccc3)C(=O)C2C1` (stereo not given), the inhibition is 24.9% (inactive).

As to `CCOC(=O)c1c(C)[nH]c(C)c1C(=O)COC(=O)c1cc2ccccc2cc1O`, the inhibition is 37.1% (inactive). For `CCN1/C(=C/C=C/C=C/c2sc3ccccc3[n+]2CC)Sc2ccccc21` the value was 51% (active); for `CSc1ccc(CN(C)CC(=O)Nc2ccc(C)cc2Br)cc1`, 47.1% (inactive).

Turning to `O=S(=O)(Nc1ccc(-n2cccc2)cc1)c1ccc(Cl)cc1Cl`, the inhibition is 52.4% (active).

Turning to `CC(C)CN=C(NS(=O)(=O)c1ccccc1)C(Cl)(Cl)Cl`, the inhibition was 43.6% (inactive). For the compound `O=C(Nc1ccccc1)N1CCc2ccccc2C1`, the inhibition is 62% (active). For `COc1ccc(-c2nc3cnccn3c2Nc2ccc(C)cc2)cc1` the value was 38.7% (inactive). For `COc1ccc(CCN(C)C2CC(=O)N(c3ccccc3)C2=O)cc1OC` (stereo not given) the value was 45% (inactive); for `CC(=O)n1cc(-c2ccncc2)c2ccccc21`, 46.6% (inactive); for `Oc1c(CN2CCCCC2)cc(Br)c2cccnc12`, 26.2% (inactive).

For `Brc1cccc(OCCN2CCCCC2)c1`, the inhibition was 44.9% (inactive). For `C=CCc1cc(Cl)ccc1OCCOCCNCCOC`, the inhibition is 41.8% (inactive). With `CC1CCCN(CCCOc2ccc(Cl)cc2Br)C1` (stereo not given), the inhibition is 56.8% (active). Consider `CC(=O)NS(=O)(=O)c1ccc(NC(=O)CSc2ccccc2)cc1`, for which the inhibition is 8.45% (inactive). Consider `CCC(=O)N1CCc2cc(S(=O)(=O)N3CCc4ccccc43)ccc21`, for which the inhibition is 10.5% (inactive).

With `Cc1cc2ccccc2n1CCNCc1c(C(=O)N2CCOCC2)nc2ccccn12`, the inhibition was 28.2% (inactive). As for `Cc1ccccc1N=C/C=C1\N(C)c2ccccc2C1(C)C`, the inhibition is 31.9% (inactive).

Turning to `CCOc1oc(-c2ccc(OC)cc2)nc1C(F)(F)F`, the inhibition was 24.1% (inactive).

With `c1ccc(COc2ccc(OCCN3CCCCC3)cc2)cc1`, the inhibition was 35.1% (inactive). On to `Cn1c2ccccc2c(=O)c2c(=O)n(C3CCCCCC3)c(C3CCCCC3)nc21`, for which the inhibition was 41% (inactive).

As usually defined, the inhibition is the relative decrease from the control value, in per cent.
